These results are taken from PubChem BioAssay AID2685 (National Center for Advancing Translational Sciences (NCATS), 2010).

Molecules are shown by their SMILES. The whole screen tested about 320,000 compounds, of which about 2,100 (0.66%) were called active. Roughly 53% stayed inconclusive and do not appear here. Calls follow the shape of the dose curve; as a rule, active = well fitted inhibition curve with a large enough effect in the signal ratio, with a control signal flat (not every such curve was filed as active); inconclusive = small, poorly fitted or top-dose-only effect, or effect the other way, or a change in a side signal; inactive = flat fitted curve, though single readings scatter; the % refers to the signal ratio. What follows is part of a selection rich in actives, with near analogues and random picks from the rest.
Potency is read from the fitted curve at half-maximal effect.

The test in a line: qHTS Assay for Lipid Storage Modulators in Drosophila S3 Cells.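 As to cell number change: cells counted by Cell Tracker Red CMTPX staining in the red channel.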 As to lipid storage change, negative = inhibition: % is scaled to controls: 0 for no effect and ±100 for the full control effect. The following applies: BODIPY lipid droplet fluorescence, 18-24 h, cells fed with added oleic acid; cell number change: measured here: cell count max response; series mostly up to 46.1 µM; lipid storage change, negative = inhibition: at the top concentration. From the text:
NIH Molecular Libraries Probe Production Centers Network [MLPCN] NIH Chemical Genomics Center [NCGC] MLPCN Grant: 1 R03 MH085686-01 Assay Submitter (PI): Beller, Mathias; Max-Planck-Institut fur Biophysikalische Chemie NCGC Assay Overview: Storing lipids as a reservoir for energy or the anabolism of elementary metabolites is a common feature of probably all cells and is conserved from bacteria to humans. The universal cellular lipid storage organelle is the so-called lipid storage droplet (LD). Although ubiquitous, LDs share a simple structure composed of a hydrophobic core that harbors the storage lipids, which is shielded by a droplet-specific phospholipid monolayer to which proteins are attached. The current model of LD biogenesis involves an incorporation of the lipid core into the membrane leaflets of the endoplasmic reticulum (ER) followed by a subsequent budding-like maturation of a LD, which ultimately pinches off. Once released, LD volume can increase by localized lipogenesis or fusion of existing droplet. Storage lipids are re-mobilized enzymatically by lipase activity. Lipase regulation in the adipocyte is heavily studied and involves multiple components including catecholamine signaling, the LD-associated proteins Perilipin and comparative gene identification (CGI-58) and at least two lipases named hormone sensitive lipase (HSL) and adipocyte triglyceride lipase (ATGL). LD regulation outside of the adipocyte is poorly understood and only few components are known. However, there is an urgent need to learn more about ectopic fat depots as mislocalized storage of lipids, for example in the liver or muscle, is an eminent health problem associated with insulin resistance or the metabolic syndrome. We developed a laser-scanning cytometer assay to enable 1,536-well screening and combined the results of the small molecules screen with an RNAi database based on lipid storage.
Triacsin C (Sigma-Aldrich T-4540), an inhibitor of long-chain fatty acyl CoA synthetase that blocks synthesis of triglycerides, was used as a positive control for lipid under-storage. A total of 23 nL of compound solution of different concentrations were transferred to the assay plates using a Kalypsys pin tool equipped with a 1,536-pin array containing 10-nL slotted pins (FP1S10, 0.457-mm diameter, 50.8 mm long; V&P Scientific). One microliter of oleic acid (400 uM) was added, and the plate was lidded with stainless steel rubber gasket lined lids containing pinholes. […] Fluorescence was detected by excitation of the fluorophores with a 488-nm laser on an Acumen Explorer (TTP Lab Tech). The total intensity in channel 2 (500-530 nm) reflected lipid droplet accumulation. Cells were detected using channel 3 (575-640 nm) with 5-um width and 100-um depth filters. The ratio of the number of objects in PMT channel 2 over the number of objects in PMT channel 3 was also calculated. Percent activity was computed relative to an internal control (100% inhibited lipid droplet deposition due to the presence of 20 uM Triacsin C), which was added to 32 wells/plate.
On the technique in general: qHTS replaces the single test concentration by a dilution series.
For `O=C(Nc1ccc(Cl)c(Cl)c1)c1ccco1`, the Potency is 14.6 µM (active) and the cell number change was found to be 4.2%.

`OC(c1ccccc1)(c1ccccc1)C1CCCN1` (configuration not stated): the “lipid storage change, negative = inhibition” value is 2.1% (inactive) and the cell number change is -1.52%.

Take `Cc1cccc(-n2c(/C=C/c3ccccn3)nc3ccccc3c2=O)c1`: the outcome was inactive and the cell number change was -12.4%.

Take `CCOC(=O)c1ccc(S(=O)(=O)n2c(=O)oc3ccccc32)cc1`: the Potency is 20.6 µM (active).

As to `Cc1ccc(C(=O)N/C(=C\Cl)P(=O)(c2ccccc2)c2ccccc2)cc1`, the “lipid storage change, negative = inhibition” value was -14.3% (inactive) and the cell number change is 0.754%.

In the case of `CCCCNC(=O)CN1C(=O)CN=C(c2ccccc2)c2ccccc21`, the “lipid storage change, negative = inhibition” value is -1.07% (inactive) and the cell number change is 20.3%.

As to `CN(C)c1ccc(NC(=O)CN2C(=O)CN=C(c3ccccc3)c3cc(Cl)ccc32)cc1`, the “lipid storage change, negative = inhibition” value is -4.46% (inactive) and the cell number change came out at 4.79%.

Consider `CC(=O)Nc1ccccc1OC(=O)N1CCOCC1`, for which the Potency is 18.4 µM (active).

As for `COc1cc(C=C2C(=O)NC(=O)NC2=O)cc(OC)c1OC`, the “lipid storage change, negative = inhibition” value was 7.23% (inactive) and the cell number change was 8.46%.

Turning to `CC(=O)N(C1=NCCCS1)c1ccc(Cl)cc1`, the “lipid storage change, negative = inhibition” value is 4.02% (inactive) and the cell number change is -2.46%.

`C(CCc1nn[nH]n1)CCc1nn[nH]n1`: the result was inactive and the cell number change is 0.918%.

As to `CCC(CC)NCc1c[nH]c2ccccc12`, the “lipid storage change, negative = inhibition” value is -2.64% (inactive) and the cell number change was -0.482%.

In the case of `COc1ccccc1CNCCc1ccc(F)cc1`, the “lipid storage change, negative = inhibition” value is -8.79% (inactive) and the cell number change was -5.32%.

As for `CN1CCN(Cc2nc3ccccc3c(=O)[nH]2)CC1`, the Potency is 29.1 µM (active) and the cell number change was -23.1%.

In the case of `O=C(Nc1ccc(Br)cc1)c1nn(C23CC4CC(CC(C4)C2)C3)cc1Br`, the “lipid storage change, negative = inhibition” value was 20.5% (inactive) and the cell number change was 0.69%.

`CCCCOc1ccc(CC2C(=O)N(C)C(=O)N(C)C2=O)cc1`: the “lipid storage change, negative = inhibition” value was 13.1% (inactive) and the cell number change is -19.6%.

`O=C(O)C(O)(c1ccccc1)C1CCCCC1` (configuration not stated): the “lipid storage change, negative = inhibition” value was 6.74% (inactive) and the cell number change was -9.04%.

Consider `CC(=O)O[C@@H]1[C@H]2CC[C@@H]3[C@]1(C[C@@H](OC(C)=O)[C@@]1(O)C([C@@H]4O[C@@H]4C1(C)C)[C@]3(C)O)C[C@@]2(C)O` (some centres not stated), for which the “lipid storage change, negative = inhibition” value is -9.14% (inactive) and the cell number change is -2.47%.

Turning to `COc1cc(/C=C2\C(=O)NC(=O)N(c3ccc(C)cc3)C2=O)cc(OC)c1O`, the “lipid storage change, negative = inhibition” value was -2.05% (inactive) and the cell number change came out at 15%.

On to `CC(=O)N(C1=NCCCS1)c1ccc(F)cc1`, for which the Potency is 16.4 µM (active) and the cell number change was -2.11%.

For `CN1CCc2c([nH]c3ccccc23)C1`, the “lipid storage change, negative = inhibition” value is -12% (inactive) and the cell number change is -7.02%.

Consider `CCCCn1c(O)c(C(C)=NCCCN(CC)CC)c(=O)[nH]c1=O`, for which the Potency is 23.1 µM (active) and the cell number change was found to be -0.0737%.

On to `CCCCCCn1c(=O)c(C(=O)Nc2ncccc2O)c(O)c2ccccc21`, for which the Potency is 7.31 µM (active) and the cell number change was -21.9%.

For the molecule `COc1ccc2ccc(O)c(CN3CC=C(c4ccccc4)CC3)c2c1`, the “lipid storage change, negative = inhibition” value is -22% (inactive) and the cell number change is 13.7%.

`CN(C)c1ccc(NC(=O)CN2C(=O)CN=C(c3ccccc3)c3ccccc32)cc1`: the Potency is 10.3 µM (active) and the cell number change was -43.3%.

Regarding `Cc1nc2ccccc2c(=O)n1-c1ccc(Cl)c(Cl)c1`, the “lipid storage change, negative = inhibition” value is 5.88% (inactive) and the cell number change is 8.67%.

Take `CN1C(=O)C(Cc2cccs2)C(=O)N(C)C1=O`: the “lipid storage change, negative = inhibition” value was -6.34% (inactive) and the cell number change turned out to be 1.68%.

Regarding `COc1cccc(CNC2CN3CCC2CC3)c1OC` (configuration not stated), the Potency is 29.1 µM (active) and the cell number change is -7.47%.

As to `CCCCc1nc2ccccc2c(=O)n1-c1ccccc1O`, the “lipid storage change, negative = inhibition” value was -5.09% (inactive) and the cell number change is -9.96%.

Consider `Cc1ccc2c(c1)C1CN(C)CCC1N2C(=O)c1cccnc1Cl` (configuration not stated), for which the “lipid storage change, negative = inhibition” value is 7.31% (inactive) and the cell number change came out at -4.72%.

Regarding `CCOC(=O)N(C)c1ccc(C(O)(C(=O)OC)C(F)(F)F)cc1` (configuration not stated), the “lipid storage change, negative = inhibition” value is 11.7% (inactive) and the cell number change was found to be 10.8%.

For the molecule `Cc1ccc(-n2c(/C=C/c3ccccn3)nc3ccccc3c2=O)cc1`, the Potency is 6.51 µM (active) and the cell number change is 27.8%.

Consider `CCN(CC)S(=O)(=O)c1cc(NC(=O)C(C)N2CC=C(c3ccccc3)CC2)ccc1C` (configuration not stated), for which the “lipid storage change, negative = inhibition” value was 2.66% (inactive) and the cell number change was -3.32%.

Turning to `CC1(C)C2CC=C(CN3CCOCC3)C1C2` (configuration not stated), the “lipid storage change, negative = inhibition” value is -7.26% (inactive) and the cell number change was 1.35%.

As to `O=C(COc1ccc(Cl)cc1)N(c1ccccc1Cl)C1CN2CCC1CC2` (configuration not stated), the “lipid storage change, negative = inhibition” value is 17.1% (inactive) and the cell number change is -2.19%.

Regarding `COC(=O)C1=C(c2ccc(-c3ccccc3)c(F)c2)C[C@@H]2CC[C@H]1N2C(=O)NCC1CC1`, the “lipid storage change, negative = inhibition” value was 4.03% (inactive) and the cell number change turned out to be -12.8%.

In the case of `CCOC(=O)c1ccc(N=C(c2ccccc2)c2c(O)n(C)c(=O)n(C)c2=O)cc1`, the “lipid storage change, negative = inhibition” value was -0.0351% (inactive) and the cell number change turned out to be 1.32%.

For the molecule `COc1ccc(C(=O)OC2C[C@H]3CC[C@H](C2)N3C)cc1OC` (some centres not stated), the outcome was inactive.

In the case of `CCOC(=O)c1c(C=O)c2ccccc2n1Cc1ccccc1`, the “lipid storage change, negative = inhibition” value was 17.4% (inactive) and the cell number change came out at 3.55%.

`CCCCCCN=C(C)c1c(O)n(CCCC)c(=O)[nH]c1=O`: the “lipid storage change, negative = inhibition” value was 13.5% (inactive) and the cell number change came out at 0.489%.

For `CCOP(=S)(NN(Cc1ccccc1)C(=O)c1ccccc1)OCC`, the Potency was 6.51 µM (active) and the cell number change is -8.12%.

`Cc1ccsc1C(=O)C1CCCN(CCO)C1` (configuration not stated): the “lipid storage change, negative = inhibition” value is 15.5% (inactive) and the cell number change is -5.68%.

In the case of `Cn1c(O)c(/C=C2\C=c3ccccc3=NC2=O)c(=O)n(C)c1=O`, the “lipid storage change, negative = inhibition” value was 9.12% (inactive) and the cell number change is 5.41%.

With `Cc1c(NC(NC(=O)CF)C(Cl)(Cl)Cl)c(=O)n(-c2ccccc2)n1C` (configuration not stated), the “lipid storage change, negative = inhibition” value is -0.0201% (inactive) and the cell number change worked out at 8.45%.

`O=C(Nc1ccc(Cl)cc1C(=O)c1ccccc1)c1ccco1`: the “lipid storage change, negative = inhibition” value was 1.66% (inactive) and the cell number change is 16.6%.

With `CN(C)C(=O)Oc1cccc(NC(=O)N2CCOCC2)c1`, the “lipid storage change, negative = inhibition” value was -2.7% (inactive) and the cell number change was -25%.

With `COc1ccc(C(=O)C2CCCN(Cc3ccc(C)s3)C2)c(OC)c1` (configuration not stated), the “lipid storage change, negative = inhibition” value was -12.3% (inactive) and the cell number change worked out at -6.83%.

`CCC(=NCCO)c1c(O)n(-c2ccccc2)c(=O)[nH]c1=O`: the Potency was 20.6 µM (active) and the cell number change is -16.7%.

In the case of `O=C(Nc1ccc(Cl)cc1C(=O)c1ccccc1Cl)c1ccco1`, the “lipid storage change, negative = inhibition” value was -1.31% (inactive) and the cell number change stood at -6.61%.

Consider `O=C(Nc1ccccc1OC(=O)N1CCCCC1)N1CCCCC1`, for which the “lipid storage change, negative = inhibition” value was 2.68% (inactive) and the cell number change is 3.87%.
